PubChem BioAssay AID1159580 (chemical genetic matrix, 2015)
Where “and” joins values, the source holds several entries; their conditions need not be identical. Equal values may be shown once. Screen size: about 5,500 compounds; about 2,000 (36%) were called active. Not shown: some 18% with an inconclusive outcome. No stated cut-off is given here; in the data, active means normalized growth mostly below about 0.91 (no sharp cut-off); inconclusive means no clear call, values can overlap the other calls; inactive means mostly above about 0.92. The list shows a part of the results.

Test: chemical genetic growth profiling, strain panel (AID 1159580);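 further: tested at 20 µM; growth read once vehicle control cultures reached saturation at 30 °C; 1 = growth at the plate median or of vehicle wells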
Details: S. cerevisiae deletion strains, growth OD

Measured: normalized growth

CC[n+]1c(-c2ccccc2)c2cc(N)ccc2c2ccc(N)cc21
active: locus YAL013W, strain DEP1, stronger effect = lower value 0.879 | locus YCL029C, strain bik1, stronger effect = lower value 0.664 | locus YDL035C, strain GPR1, stronger effect = lower value 0.703 | locus YDL134C, strain PPH21, stronger effect = lower value 0.776 | locus YDL185W, strain tfp1, stronger effect = lower value 0.853 | locus YDR101C, strain arx1, stronger effect = lower value 0.886 | locus YDR162C, strain NBP2, stronger effect = lower value 0.706 | locus YDR318W, strain mcm21, stronger effect = lower value 0.885 | locus YDR388W, stronger effect = lower value 0.859 | locus YDR502C, strain sam2, stronger effect = lower value 0.801 | locus YEL061C, strain CIN8, stronger effect = lower value 0.766 | locus YER167W, strain BCK2, stronger effect = lower value 0.756 | locus YGL078C, strain dbp3, stronger effect = lower value 0.898 | locus YGL086W, strain mad1, stronger effect = lower value 0.856 | locus YGL248W, strain PDE1, stronger effect = lower value 0.845 | locus YGR135W, strain pre9, stronger effect = lower value 0.872 | locus YHR030C, strain SLT2, stronger effect = lower value 0.906 and 0.85 | locus YHR079C, strain IRE1 (second series), stronger effect = lower value 0.857 | locus YHR079C, strain IRE1, stronger effect = lower value 0.832 | locus YHR129C, strain ARP1, stronger effect = lower value 0.895 | locus YHR200W, strain rpn10, stronger effect = lower value 0.864 | locus YIL066C, strain RNR3, stronger effect = lower value 0.827 | locus YIL073C, strain SPO22, stronger effect = lower value 0.662 | locus YIL125W, strain kgd1, stronger effect = lower value 0.88 | locus YIR030C, strain dcg1, stronger effect = lower value 0.889 | locus YJL095W, strain BCK1, stronger effect = lower value 0.79 and 0.852 | locus YJL134W, strain LCB3, stronger effect = lower value 0.924 | locus YJL168C, strain set2, stronger effect = lower value 0.915 | locus YJL187C, strain SWE1 (second series), stronger effect = lower value 0.819 | locus YJR043C, strain POL32, stronger effect = lower value 0.687 | locus YJR066W, strain TOR1, stronger effect = lower value 0.773
inactive: locus YAL021C, strain ccr4, stronger effect = lower value 0.918 | locus YAL026C, strain drs2, stronger effect = lower value 0.966 | locus YAL030W, strain snc1, stronger effect = lower value 0.971 | locus YBL061C, strain skt5, stronger effect = lower value 0.974 | locus YBR009C, strain hhf1, stronger effect = lower value 0.966 | locus YBR021W, strain FUR4, stronger effect = lower value 1.06 | locus YBR023C, strain chs3, stronger effect = lower value 0.979 | locus YBR171W, strain sec66, stronger effect = lower value 0.977 | locus YBR229C, strain ROT2, stronger effect = lower value 0.952 | locus YBR231C, strain swc5, stronger effect = lower value 0.966 | locus YBR279W, strain paf1, stronger effect = lower value 0.947 | locus YCL011C, strain gbp2, stronger effect = lower value 0.981 | locus YCL016C, strain dcc1, stronger effect = lower value 0.943 | locus YCL069W, strain vba3, stronger effect = lower value 0.959 | locus YCR088W, strain abp1, stronger effect = lower value 0.954 | locus YDL005C, strain med2, stronger effect = lower value 0.99 | locus YDL040C, strain nat1, stronger effect = lower value 0.969 | locus YDL074C, strain BRE1, stronger effect = lower value 0.822 | locus YDL101C, strain DUN1, stronger effect = lower value 0.93 | locus YDL192W, strain arf1, stronger effect = lower value 0.922 | locus YDR001C, strain nth1, stronger effect = lower value 0.953 | locus YDR069C, strain doa4, stronger effect = lower value 0.974 | locus YDR137W, strain rgp1, stronger effect = lower value 0.997 | locus YDR159W, strain sac3, stronger effect = lower value 1.02 | locus YDR195W, strain ref2 1.04 | locus YDR297W, strain sur2, stronger effect = lower value 0.954 | locus YDR334W, strain swr1, stronger effect = lower value 0.957 | locus YDR335W, strain msn5, stronger effect = lower value 0.983 | locus YDR392W, strain spt3, stronger effect = lower value 0.965 | locus YEL003W, strain gim4, stronger effect = lower value 0.956 | locus YEL037C, strain rad23, stronger effect = lower value 0.965 | locus YEL061C, strain CIN8 (second series), stronger effect = lower value 0.946 | locus YER015W, strain faa2, stronger effect = lower value 0.97 | locus YER016W, strain bim1, stronger effect = lower value 0.953 | locus YER110C, stronger effect = lower value 0.967 | locus YER111C, strain swi4, stronger effect = lower value 0.939 | locus YER155C, strain BEM2 (second series), stronger effect = lower value 0.939 | locus YER155C, strain BEM2, stronger effect = lower value 0.937 | locus YFR010W, strain ubp6, stronger effect = lower value 0.97 | locus YGL167C, strain pmr1, stronger effect = lower value 0.986 | locus YGL173C, strain kem1, stronger effect = lower value 0.96 | locus YGL227W, strain vid30, stronger effect = lower value 0.975 | locus YGL240W, strain doc1, stronger effect = lower value 1.01 | locus YGL253W, strain hxk2, stronger effect = lower value 0.94 | locus YGR252W, strain gcn5, stronger effect = lower value 0.94 | locus YHR013C, strain ard1, stronger effect = lower value 0.988 | locus YHR027C, strain rpn1, stronger effect = lower value 0.954 | locus YHR094C, strain hxt1, stronger effect = lower value 0.925 | locus YHR142W, strain chs7, stronger effect = lower value 0.974 | locus YJL092W, strain hpr5, stronger effect = lower value 0.946 | locus YJL095W, strain BCK1 (second series), stronger effect = lower value 0.979 | locus YJL115W, strain asf1, stronger effect = lower value 0.926 | locus YJL129C, strain trk1, stronger effect = lower value 1.08 | locus YJL154C, strain vps35, stronger effect = lower value 0.949 | locus YJL164C, strain tpk1, stronger effect = lower value 0.963 | locus YJL166W, strain qcr8, stronger effect = lower value 0.993 | locus YJL187C, strain SWE1, stronger effect = lower value 0.995
